Measurements published in PubChem BioAssay (NCI).
About 79,000 compounds went through this panel and 15% of them were active in at least one assay; those are over-represented in the sample as a whole. Calls of active or inactive are those of the source. Rule as the data show it: active = growth inhibition above about 70%; inactive = the rest.

Tests used:
[1] = NCI Yeast Anticancer Drug Screen. Data for the wt2 strain (AID 169);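 also: 0% = growth of vehicle-treated yeast cultures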; conditions: S. cerevisiae wt2 strain growth inhibition, hits give high values
In short: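 Read-out: growth inhibition versus vehicle-treated control cultures after compound exposure of the yeast strain.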

[2] = NCI Yeast Anticancer Drug Screen. Data for the mlh1 strain (AID 171);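 also: 0% = growth of vehicle-treated control cultures of the same strain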; conditions: S. cerevisiae mlh1 strain growth inhibition, hits give high values
In short: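 Read-out: growth inhibition versus vehicle controls. Strain: engineered yeast with a defined DNA repair or cell cycle defect, compound-treated.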

[3] = NCI Yeast Anticancer Drug Screen. Data for the sgs1 strain (AID 173);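 also: 0% = growth of vehicle-only control cultures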; conditions: S. cerevisiae sgs1 mutant, hits give high values
In short: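 Read-out: yeast growth inhibition relative to vehicle controls, following compound exposure of a strain with a defined DNA repair/cell cycle alteration.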

[4] = NCI Yeast Anticancer Drug Screen. Data for the mlh1 rad18 strain (AID 175); conditions: S. cerevisiae mlh1 rad18 strain growth inhibition, hits give high values
In short: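 Yeast w/ defined DNA-repair lesions; compound exposure; growth vs vehicle controls → % inhibition.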

[5] = NCI Yeast Anticancer Drug Screen. Data for the rad18 strain (AID 177); conditions: S. cerevisiae rad18 mutant growth inhibition, hits give high values
In short: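 Readout: growth inhibition vs vehicle controls. Cells: genetically altered yeast strain, DNA repair defect.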

[6] = NCI Yeast Anticancer Drug Screen. Data for the rad52 strain (AID 147);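 also: 0% = growth of vehicle-treated control cultures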; conditions: S. cerevisiae rad52 mutant growth inhibition, hits give high values
In short: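 Read-out: growth inhibition versus vehicle-treated controls. Cells were a DNA repair-deficient yeast strain treated with compounds.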

[7] = NCI Yeast Anticancer Drug Screen. Data for the wt1 strain (AID 149);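 also: 0% = growth of vehicle-treated wt1 cultures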; conditions: S. cerevisiae wt1 strain (SPY 50644) growth inhibition, hits give high values
In short: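 Yeast wt1 strain exposed to compounds; growth inhibition measured relative to vehicle-treated controls.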

[8] = NCI Yeast Anticancer Drug Screen. Data for the rad50EPP+ strain (AID 151);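 also: 0% = growth of vehicle-treated control cultures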; conditions: S. cerevisiae rad50 mutant strain, hits give high values
In short: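 Growth inhibition read against vehicle controls in rad50EPP+ yeast, a strain altered in DNA damage repair, after compound exposure.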

[9] = NCI Yeast Anticancer Drug Screen. Data for the mgt1 strain (AID 153); conditions: S. cerevisiae mgt1 mutant growth inhibition, hits give high values
In short: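 mgt1 yeast grown with test compound; read-out is growth inhibition versus vehicle-treated cultures.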

[10] = NCI Yeast Anticancer Drug Screen. Data for the rad50 strain (AID 155);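 also: 0% = growth of vehicle-only cultures of the same strain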; conditions: S. cerevisiae rad50 strain growth inhibition, hits give high values
In short: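 Yeast carrying a defined DNA repair defect were exposed to test compounds, and growth was compared with vehicle-treated controls to give percent inhibition.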

[11] = NCI Yeast Anticancer Drug Screen. Data for the mec2-1 strain (AID 157); conditions: S. cerevisiae mec2-1 strain, hits give high values
In short: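 Yeast mec2-1 mutant treated with compound. Readout: growth inhibition vs vehicle controls.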

[12] = NCI Yeast Anticancer Drug Screen. Data for the rad14 strain (AID 159);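 also: 0% = growth of vehicle-treated control cultures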; conditions: S. cerevisiae rad14 strain growth inhibition, hits give high values
In short: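 Yeast cells carrying a defined DNA-repair defect were exposed to compounds, and growth inhibition was calculated relative to vehicle-treated control cultures.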

[13] = NCI Yeast Anticancer Drug Screen. Data for the sgs1 mgt1 strain (AID 161);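 also: 0% = growth of cultures given vehicle only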; conditions: S. cerevisiae sgs1 mgt1 strain, hits give high values
In short: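 Inhibition of yeast growth, normalised to vehicle-treated controls, is reported for a strain bearing genetic alterations in DNA damage repair.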

[14] = NCI Yeast Anticancer Drug Screen. Data for the CLN2oe strain (AID 163);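 also: 0% = growth of vehicle-only control cultures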; conditions: S. cerevisiae CLN2oe strain, hits give high values
In short: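 Read-out: yeast growth inhibition, expressed relative to vehicle-only controls. The strain bears an engineered cell-cycle alteration.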

[15] = NCI Yeast Anticancer Drug Screen. Data for the cln2 rad14 strain (AID 165);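 also: 0% = growth equal to vehicle treated cultures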; conditions: S. cerevisiae cln2 rad14 strain, hits give high values
In short: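 cln2 rad14 yeast strain; compound exposure; growth inhibition read vs vehicle controls.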

[16] = NCI Yeast Anticancer Drug Screen. Data for the bub3 strain (AID 167); conditions: S. cerevisiae bub3 mutant strain, hits give high values
In short: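 Compounds were applied to a genetically altered yeast strain carrying a cell-cycle control defect. Growth inhibition was scored against vehicle-treated controls.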

[17] = at 5.0 µM (retest, dose inferred, filed as 0.5)
[18] = at 50.0 µM (retest, dose inferred, filed as 5.0)

Measured: growth inhibition

O=C(/N=N/C(=O)Oc1ccccc1)Oc1ccccc1
inactive: [1]; at 1.2 µM -46% | [1]; at 3.7 µM -48% | [1]; at 11.0 µM -54% | [1]; at 33.0 µM -39% | [1]; at 100.0 µM 48% | [2]; at 1.2 µM -70% | [2]; at 3.7 µM -85% | [2]; at 11.0 µM -78% | [2]; at 33.0 µM -44% | [2]; at 100.0 µM 3% | [3]; at 1.2 µM -78% | [3]; at 3.7 µM -80% | [3]; at 11.0 µM -35% | [3]; at 33.0 µM -27% | [3]; at 100.0 µM 59% | [4]; [17] 44% | [4]; at 50.0 µM 49% | [5]; at 1.2 µM -44% | [5]; at 3.7 µM -72% | [5]; at 11.0 µM -72% | [5]; at 33.0 µM -58% | [5]; at 100.0 µM 45%
active: [4]; [18] 98%

COc1ccc2nc3cccc([N+](=O)[O-])c3c(NCCNCCO)c2c1
active: [6]; at 3.7 µM 90% | [6]; at 11.0 µM 95% | [6]; at 33.0 µM 96% | [6]; at 100.0 µM 96% | [7]; at 100.0 µM 70% | [8]; at 33.0 µM 92% | [8]; at 100.0 µM 96% | [9]; at 100.0 µM 75% | [10]; at 3.7 µM 81% | [10]; at 11.0 µM 93% | [10]; at 33.0 µM 94% | [10]; [18] 98% | [10]; at 50.0 µM 85% | [10]; at 100.0 µM 95% | [11]; at 3.7 µM 75% | [11]; at 11.0 µM 95% | [11]; at 33.0 µM 96% | [11]; [18] 96% | [11]; at 50.0 µM 89.3% | [11]; at 100.0 µM 97% | [12]; at 1.2 µM 90% | [12]; at 3.7 µM 97% | [12]; at 11.0 µM 99% | [12]; at 33.0 µM 99% | [12]; at 100.0 µM 98% | [13]; [17] 78% | [13]; [18] 94% | [13]; at 50.0 µM 78.2% | [14]; at 100.0 µM 90% | [15]; [17] 81% | [15]; [18] 98% | [15]; at 50.0 µM 86.8% | [16]; [18] 90% | [16]; at 100.0 µM 96% | [1]; at 100.0 µM 94% | [2]; at 33.0 µM 80% | [2]; at 100.0 µM 88% | [3]; at 1.2 µM 80% | [3]; at 3.7 µM 89% | [3]; at 11.0 µM 93% | [3]; at 33.0 µM 95% | [3]; at 100.0 µM 95% | [4]; [18] 98% | [4]; at 50.0 µM 78.2% | [5]; at 1.2 µM 95% | [5]; at 3.7 µM 96% | [5]; at 11.0 µM 96% | [5]; at 33.0 µM 95% | [5]; at 100.0 µM 95%
inactive: [6]; at 1.2 µM 69% | [7]; at 1.2 µM -3% | [7]; at 3.7 µM 3% | [7]; at 11.0 µM 20% | [7]; at 33.0 µM 49% | [8]; at 1.2 µM 2% | [8]; at 3.7 µM 18% | [8]; at 11.0 µM 61% | [9]; at 1.2 µM -2% | [9]; at 3.7 µM 1% | [9]; at 11.0 µM 23% | [9]; at 33.0 µM 69% | [10]; at 1.2 µM 41% | [10]; [17] 36% | [11]; at 1.2 µM 17% | [11]; [17] 1% | [14]; at 1.2 µM -5% | [14]; at 3.7 µM -8% | [14]; at 11.0 µM -5% | [14]; at 33.0 µM 32% | [16]; at 1.2 µM -11% | [16]; at 3.7 µM -17% | [16]; [17] -31% | [16]; at 11.0 µM -11% | [16]; at 33.0 µM 36% | [16]; at 50.0 µM 67.7% | [1]; at 1.2 µM -2% | [1]; at 3.7 µM -1% | [1]; at 11.0 µM 4% | [1]; at 33.0 µM 35% | [2]; at 1.2 µM 1% | [2]; at 3.7 µM 21% | [2]; at 11.0 µM 50% | [4]; [17] 67%

CCOC(=S)SSSC(=S)OCC
inactive: [6]; at 1.2 µM 4% | [6]; at 3.7 µM 17% | [7]; at 1.2 µM -3% | [7]; at 3.7 µM 3% | [7]; at 11.0 µM 31% | [8]; at 1.2 µM 18% | [8]; at 3.7 µM 51% | [9]; at 1.2 µM -1% | [9]; at 3.7 µM 6% | [9]; at 11.0 µM 31% | [9]; at 100.0 µM 56% | [10]; at 1.2 µM 7% | [10]; at 3.7 µM 19% | [10]; [17] 43% | [10]; at 50.0 µM 29.6% | [11]; at 1.2 µM -6% | [11]; at 3.7 µM -5% | [11]; at 11.0 µM 20% | [11]; at 50.0 µM 19.4% | [12]; at 1.2 µM 0% | [12]; at 3.7 µM 5% | [12]; at 11.0 µM 40% | [13]; [17] 9% | [13]; at 50.0 µM 41.2% | [14]; at 1.2 µM -2% | [14]; at 3.7 µM -1% | [14]; at 11.0 µM 18% | [14]; at 33.0 µM 57% | [15]; [17] 1% | [15]; at 50.0 µM -2.7% | [16]; at 1.2 µM -5% | [16]; at 3.7 µM -4% | [16]; [17] -3% | [16]; at 11.0 µM 36% | [16]; at 50.0 µM 50.4% | [1]; at 1.2 µM -1% | [1]; at 3.7 µM 0% | [1]; at 11.0 µM 33% | [2]; at 1.2 µM 3% | [2]; at 3.7 µM 7% | [2]; at 11.0 µM 41% | [3]; at 1.2 µM 0% | [3]; at 3.7 µM 9% | [3]; at 11.0 µM 56% | [4]; [17] 55% | [4]; at 50.0 µM 27.2% | [5]; at 1.2 µM 0% | [5]; at 3.7 µM 8% | [5]; at 11.0 µM 56%
active: [6]; at 11.0 µM 70% | [6]; at 33.0 µM 97% | [6]; at 100.0 µM 99% | [7]; at 33.0 µM 88% | [7]; at 100.0 µM 99% | [8]; at 11.0 µM 93% | [8]; at 33.0 µM 99% | [8]; at 100.0 µM 99% | [9]; at 33.0 µM 96% | [10]; at 11.0 µM 76% | [10]; at 33.0 µM 99% | [10]; [18] 99% | [10]; at 100.0 µM 99% | [11]; [17] 87% | [11]; at 33.0 µM 91% | [11]; [18] 100% | [11]; at 100.0 µM 99% | [12]; at 33.0 µM 96% | [12]; at 100.0 µM 99% | [13]; [18] 99% | [14]; at 100.0 µM 95% | [15]; [18] 92% | [16]; at 33.0 µM 95% | [16]; [18] 99% | [16]; at 100.0 µM 99% | [1]; at 33.0 µM 95% | [1]; at 100.0 µM 99% | [2]; at 33.0 µM 95% | [2]; at 100.0 µM 99% | [3]; at 33.0 µM 98% | [3]; at 100.0 µM 99% | [4]; [18] 99% | [5]; at 33.0 µM 98% | [5]; at 100.0 µM 99%
